Assay [1] is described as follows: ATG_TCF_b_cat_CIS: Attagene CIS-FACTORIAL HepG2 Assay for human T-Cell-Factor with beta-catenin (TCF/b-cat) (AID 2282965; active = hit-call score of the fitted dose curve at least 0.9, where 1 is the maximum; inactive = score below 0.9). The note with it: HepG2 TCF/beta-catenin cis-reporter transcription, actives raise or lower the signal. In outline:
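Measured: reporter mRNA in HepG2 transiently transfected with cis-promoter reporter units, 24 h after chemical addition. Fitting was bidirectional, DMSO as negative control.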

A short description of assay [2]: ATG_TAL_CIS: Attagene CIS-FACTORIAL HepG2 Assay for human TAL Basal Promoter (AID 2282966; active = hit-call score of the fitted dose curve at least 0.9, where 1 is the maximum; inactive = score below 0.9;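 also: background control endpoint measuring basal TAL promoter reporter mRNA not a specific factor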). The settings on record: HepG2 Attagene cis-factorial TAL promoter reporter; actives raise or lower the signal. In outline:
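Fluorescence of labelled reporter cDNA fragments, resolved by capillary electrophoresis, gave the readout. Human HepG2 liver cells carried transiently transfected cis-element reporter units and were treated for 24 hours; activity was fitted bidirectionally against DMSO.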

Assay [3] can be described thus: ATG_TGFb_CIS: Attagene CIS-FACTORIAL HepG2 Assay for human Transforming Growth Factor (TGF) (AID 2282967; active = hit-call score of the fitted dose curve at least 0.9, where 1 is the maximum; inactive = score below 0.9). The note with it: HepG2 Attagene CIS TGFb reporter, mRNA transcription; actives raise or lower the signal. A digest of the protocol:
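HepG2 cells transiently transfected with cis-promoter-driven multiple reporter units measure endogenous TF activity; reporter mRNA quantified at 24 h by RT-PCR, FAM labeling, HpaI digestion and capillary electrophoresis. Bidirectional fit vs DMSO.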

The target in assay [4] is Estrogen receptor (Homo sapiens) (UniProt P03372). Put plainly: ATG_ERa_TRANS: Attagene TRANS-FACTORIAL HepG2 Assay for human Estrogen Receptor alpha (ERa) (AID 2282970). The settings on record: HepG2 Attagene TRANS ERa GAL4 reporter, mRNA. A digest of the protocol: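 Human liver HepG2, transient transfection of multiple GAL4-UAS reporter units; TRANS format (exogenous NR-Gal4 chimera). 24 h dosing. Readout: reporter mRNA, RT-PCR, 6-FAM primer extension, HpaI digest, capillary electrophoresis. Positive direction vs DMSO.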

The target of assay [5] is X-box-binding protein 1 (Homo sapiens) (UniProt P17861). The experiment in a line: ATG_Xbp1_CIS: Attagene CIS-FACTORIAL HepG2 Assay for human X-box Binding Protein 1 (XBP1) (AID 2282972; active = hit-call score of the fitted dose curve at least 0.9, where 1 is the maximum; inactive = score below 0.9). The settings on record: HepG2 XBP1 cis-element reporter, Attagene multiplex; actives raise or lower the signal. A digest of the protocol: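 HepG2, transient MRTU transfection (cis-promoter driven), 24 h compound exposure. Total RNA → oligo(dT) RT → PCR → 6-FAM labeling → HpaI cut → CE. Bidirectional fit vs DMSO.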

Assay [6] concerns the target Oxysterols receptor LXR-alpha (Homo sapiens) (UniProt Q13133). The experiment in a line: ATG_LXRa_TRANS: Attagene TRANS-FACTORIAL HepG2 Assay for human Liver X Receptor alpha (LXRa) (AID 2282980). The settings on record: HepG2 Attagene TRANS reporter, LXRa transactivation. A digest of the protocol:
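Transfect HepG2 with GAL4-UAS multiplex reporter constructs (TRANS format, chimeric receptor-GAL4); treat 24 h; extract RNA, reverse-transcribe, PCR-amplify, FAM-label, HpaI-digest; resolve fragments by capillary electrophoresis. Upward response vs DMSO.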

Assay [7] addresses Hepatocyte nuclear factor 4-alpha (Homo sapiens) (UniProt P41235). Put plainly: ATG_HNF4a_TRANS: Attagene TRANS-FACTORIAL HepG2 Assay for human Hepatocyte Nuclear Factor 4 alpha (HNF4a) (AID 2282982). The settings on record: HepG2 HNF4a transactivation reporter, mRNA readout. In outline:
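Transfected HepG2 reporter cells are dosed for 24 h; reporter RNA is reverse-transcribed, amplified, fluorescently labelled and HpaI-digested before CE sizing. Positive-direction fit against DMSO.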

A short description of assay [8]: ATG_M_06_TRANS: Attagene TRANS-FACTORIAL HepG2 Assay for M06 Transcription Factor (Internal Marker) (AID 2282983).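 Also: reporter transcript level by RT-PCR then capillary electrophoresis fluorescence.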 The settings on record: HepG2 Attagene TRANS M06 internal marker reporter. A digest of the protocol: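 Transfect HepG2 with MRTUs → dose compounds 24 h → isolate RNA, oligo(dT) RT → PCR with reporter primers → 6-FAM primer extension → HpaI digest → CE fragment analysis. Positive direction vs DMSO.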

Assay [9] addresses Transcriptional activator Myb (Homo sapiens) (UniProt P10242). Put plainly: ATG_Myb_CIS: Attagene CIS-FACTORIAL HepG2 Assay for human Myeloblastosis (Myb) Proto-Oncogene Transcription Factor (AID 2282986; active = hit-call score of the fitted dose curve at least 0.9, where 1 is the maximum; inactive = score below 0.9). The settings on record: HepG2 Attagene CIS-FACTORIAL Myb reporter transcription; actives raise or lower the signal. A digest of the protocol: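 HepG2 cells were transiently transfected with cis-regulated multiple reporter transcription units reflecting endogenous Myb activity, then exposed to compound for 24 hours. Reporter mRNA was measured by RT-PCR with capillary electrophoresis; bidirectional fitting versus DMSO baseline.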

The nature of assay [10]: ATG_GAL4_TRANS: Attagene TRANS-FACTORIAL HepG2 Assay for GAL4 (Internal Marker) (AID 2282976). The settings on record: HepG2 Attagene TRANS GAL4 internal marker reporter. In outline:
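First, HepG2 cells were transfected with reporter units under GAL4-UAS control. Next, they were treated with chemical for 24 h. Finally, RNA was reverse-transcribed, PCR-amplified, FAM-labelled and resolved by capillary electrophoresis, with induction scored against DMSO.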

Assay [11] can be described thus: ATG_M_32_TRANS: Attagene TRANS-FACTORIAL HepG2 Assay for M32 Transcription Factor (Internal Marker) (AID 2282984).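 Also: transcript level of a background control reporter unit measured by RT-PCR and capillary electrophoresis.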 The settings on record: HepG2 Attagene TRANS M32 internal marker reporter. A digest of the protocol:
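Using transiently transfected HepG2 cells exposed to test chemicals for 24 h, reporter transcripts are converted to labelled cDNA fragments and quantified by capillary electrophoresis. DMSO defines the activity baseline.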

Assay [12] has as its target Nuclear receptor subfamily 4 group A member 2 (Homo sapiens) (UniProt P43354). Put plainly: ATG_NURR1_TRANS: Attagene TRANS-FACTORIAL HepG2 Assay for human Nuclear Receptor Related Protein 1 (NURR1) (AID 2282985). The settings on record: HepG2 Attagene TRANS reporter, mRNA readout. A digest of the protocol: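 Cells: HepG2, transiently transfected. Exposure: 24 h. Detection: fluorescence of labelled RT-PCR products separated by capillary electrophoresis; upward fit versus DMSO.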

Assay [13] is described as follows: ATG_M_19_TRANS: Attagene TRANS-FACTORIAL HepG2 Assay for M19 Transcription Factor (Internal Marker) (AID 2282974). The settings on record: HepG2 Attagene TRANS-FACTORIAL M19 internal marker reporter. A digest of the protocol: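 HepG2 cells transiently transfected with multiple GAL4-UAS reporter transcription units were exposed to chemicals for 24 h. Reporter mRNA was read by RT-PCR, 6-FAM primer extension, HpaI digestion and capillary electrophoresis; gain of signal fitted relative to DMSO.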

Assay [14] deals with Glucocorticoid receptor (Homo sapiens) (UniProt P04150). The experiment in a line: ATG_GR_TRANS: Attagene TRANS-FACTORIAL HepG2 Assay for human Glucocorticoid Receptor (GR) (AID 2282978).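 Also: activators score as hits since higher reporter transcript over DMSO is fitted.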 The note with it: HepG2 Attagene TRANS GR reporter, mRNA transcription. In outline: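 HepG2 cells transiently transfected with multiplexed reporter units in which chimeric NR-GAL4 proteins drive GAL4-UAS reporters; 24 h compound exposure. Reporter mRNA measured by RT-PCR, 6-FAM labelling, HpaI digestion and capillary electrophoresis; gain-of-signal fitted versus DMSO.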

Assay [15] can be described thus: ATG_VDRE_CIS: Attagene CIS-FACTORIAL HepG2 Assay for human Vitamin D Receptor Element (VDRE) (AID 2282968; active = hit-call score of the fitted dose curve at least 0.9, where 1 is the maximum; inactive = score below 0.9). The settings on record: HepG2 VDRE cis-reporter transcription, actives raise or lower the signal. A digest of the protocol:
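In transiently transfected HepG2 liver cells, gain or loss of reporter mRNA after 24 h exposure is scored relative to DMSO, using fluorescence detection by capillary electrophoresis of RT-PCR products.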

In assay [16] the target is Nuclear receptor subfamily 1 group I member 3 (Homo sapiens) (UniProt Q14994). Put plainly: ATG_CAR_TRANS: Attagene TRANS-FACTORIAL HepG2 Assay for human Constitutive Androstane Receptor (CAR) (AID 2282969).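 Also: activators raise reporter mRNA above DMSO so AC50 marks induction.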 The note with it: HepG2 Attagene TRANS-FACTORIAL CAR reporter. A digest of the protocol:
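Readout is reporter mRNA induction, quantified by fluorescent primer extension and capillary electrophoresis after RT-PCR. Cells were HepG2 transiently carrying chimeric NR-Gal4 constructs with GAL4-UAS reporters, treated for 24 h; activity scored upward from DMSO.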

Assay [17] deals with Steroid hormone receptor ERR1 (Homo sapiens) (UniProt P11474). The experiment in a line: ATG_ERRa_TRANS: Attagene TRANS-FACTORIAL HepG2 Assay for human Estrogen-Related Receptor alpha (ERRa) (AID 2282971). The note with it: HepG2 Attagene TRANS reporter, ERRa transactivation. A digest of the protocol:
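Reporter transcript induction was quantified by RT-PCR and capillary electrophoresis of FAM-labelled, HpaI-cut products after 24 h treatment of HepG2 cells carrying transiently transfected GAL4-UAS reporter units and an exogenous ERRa-Gal4 fusion; activity scored as increase over DMSO.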

Assay [18] deals with Estrogen-related receptor gamma (Homo sapiens) (UniProt P62508). The experiment in a line: ATG_ERRg_TRANS: Attagene TRANS-FACTORIAL HepG2 Assay for human Estrogen-Related Receptor gamma (ERRg) (AID 2282977).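 Also: hits increase reporter signal over DMSO so potencies reflect activators.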 The note with it: HepG2 Attagene TRANS reporter, ERRg transactivation. In outline: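 Transient HepG2 transfectants, 24 h compound exposure, GAL4-UAS reporter mRNA by RT-PCR/6-FAM labelling/capillary electrophoresis; positive direction vs DMSO.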

The target in assay [19] is Oxysterols receptor LXR-beta (Homo sapiens) (UniProt P55055). The experiment in a line: ATG_LXRb_TRANS: Attagene TRANS-FACTORIAL HepG2 Assay for human Liver X Receptor beta (LXRb) (AID 2282981). The settings on record: HepG2 Attagene TRANS GAL4-LXRb reporter, mRNA. A digest of the protocol: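 Cells: HepG2, transiently transfected with GAL4-UAS reporter units plus LXRb-Gal4 fusion. Treatment: 24 h. Detection: reporter mRNA by RT-PCR, 6-FAM labelling, HpaI digestion, capillary electrophoresis.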

Values joined by “and” are separate entries in the source; they are usually repeats but may differ in a detail not shown here. Identical values can stand only once. Records with an inconclusive call do not appear. The source holds several records for some structures; these can differ, active in one and inactive in another. Active and inactive are the calls of the source. The calls were made as follows, unless noted: active = hit-call score of the fitted dose curve at least 0.9, where 1 is the maximum; inconclusive = response in the unintended direction; inactive = score below 0.9.

Nuclear receptor subfamily 4 group A member 2 (Homo sapiens), sequence (P43354 whole entry, looked up): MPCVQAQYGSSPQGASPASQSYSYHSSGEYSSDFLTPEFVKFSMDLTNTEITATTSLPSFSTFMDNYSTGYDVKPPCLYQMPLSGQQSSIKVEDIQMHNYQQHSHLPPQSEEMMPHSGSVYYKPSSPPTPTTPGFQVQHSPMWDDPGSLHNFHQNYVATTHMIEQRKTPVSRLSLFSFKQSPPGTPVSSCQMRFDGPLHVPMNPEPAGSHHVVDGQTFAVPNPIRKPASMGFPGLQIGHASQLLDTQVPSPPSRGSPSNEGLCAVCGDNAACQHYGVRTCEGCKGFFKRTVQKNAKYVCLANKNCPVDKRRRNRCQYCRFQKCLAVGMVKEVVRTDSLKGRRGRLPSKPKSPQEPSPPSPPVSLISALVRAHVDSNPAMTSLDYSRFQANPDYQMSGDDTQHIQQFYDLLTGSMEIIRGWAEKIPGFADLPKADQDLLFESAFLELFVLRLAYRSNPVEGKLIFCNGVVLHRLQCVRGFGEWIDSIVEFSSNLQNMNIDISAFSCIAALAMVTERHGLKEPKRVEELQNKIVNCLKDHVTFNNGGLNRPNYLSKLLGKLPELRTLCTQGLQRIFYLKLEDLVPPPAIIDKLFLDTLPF
X-box-binding protein 1 (Homo sapiens), sequence (P17861 whole entry, looked up): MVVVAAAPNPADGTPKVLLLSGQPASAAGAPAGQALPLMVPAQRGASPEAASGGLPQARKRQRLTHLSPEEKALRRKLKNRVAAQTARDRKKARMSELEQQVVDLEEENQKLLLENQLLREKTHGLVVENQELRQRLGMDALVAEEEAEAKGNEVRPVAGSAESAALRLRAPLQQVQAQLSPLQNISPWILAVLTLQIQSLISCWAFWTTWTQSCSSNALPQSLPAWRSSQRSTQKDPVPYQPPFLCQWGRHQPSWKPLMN
Estrogen receptor (Homo sapiens), sequence (P03372 whole entry, looked up, the tested form may be a part): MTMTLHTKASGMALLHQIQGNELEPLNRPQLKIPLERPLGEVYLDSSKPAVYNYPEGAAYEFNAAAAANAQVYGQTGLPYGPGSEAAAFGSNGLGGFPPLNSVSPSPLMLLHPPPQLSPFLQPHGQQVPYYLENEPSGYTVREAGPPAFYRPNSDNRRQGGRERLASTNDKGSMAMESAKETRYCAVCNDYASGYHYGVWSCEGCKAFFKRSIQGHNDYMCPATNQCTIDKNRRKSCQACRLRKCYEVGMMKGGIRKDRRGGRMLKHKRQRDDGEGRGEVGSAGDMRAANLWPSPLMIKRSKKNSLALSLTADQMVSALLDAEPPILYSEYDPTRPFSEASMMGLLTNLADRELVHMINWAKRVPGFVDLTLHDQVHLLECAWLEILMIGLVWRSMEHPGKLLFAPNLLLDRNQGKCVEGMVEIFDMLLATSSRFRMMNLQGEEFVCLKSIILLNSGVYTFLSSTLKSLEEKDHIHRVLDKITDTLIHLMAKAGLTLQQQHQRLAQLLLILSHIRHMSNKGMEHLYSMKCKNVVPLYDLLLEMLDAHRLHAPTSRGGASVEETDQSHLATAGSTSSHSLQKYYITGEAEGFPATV
Glucocorticoid receptor (Homo sapiens), sequence (P04150 whole entry, looked up, the tested form may be a part): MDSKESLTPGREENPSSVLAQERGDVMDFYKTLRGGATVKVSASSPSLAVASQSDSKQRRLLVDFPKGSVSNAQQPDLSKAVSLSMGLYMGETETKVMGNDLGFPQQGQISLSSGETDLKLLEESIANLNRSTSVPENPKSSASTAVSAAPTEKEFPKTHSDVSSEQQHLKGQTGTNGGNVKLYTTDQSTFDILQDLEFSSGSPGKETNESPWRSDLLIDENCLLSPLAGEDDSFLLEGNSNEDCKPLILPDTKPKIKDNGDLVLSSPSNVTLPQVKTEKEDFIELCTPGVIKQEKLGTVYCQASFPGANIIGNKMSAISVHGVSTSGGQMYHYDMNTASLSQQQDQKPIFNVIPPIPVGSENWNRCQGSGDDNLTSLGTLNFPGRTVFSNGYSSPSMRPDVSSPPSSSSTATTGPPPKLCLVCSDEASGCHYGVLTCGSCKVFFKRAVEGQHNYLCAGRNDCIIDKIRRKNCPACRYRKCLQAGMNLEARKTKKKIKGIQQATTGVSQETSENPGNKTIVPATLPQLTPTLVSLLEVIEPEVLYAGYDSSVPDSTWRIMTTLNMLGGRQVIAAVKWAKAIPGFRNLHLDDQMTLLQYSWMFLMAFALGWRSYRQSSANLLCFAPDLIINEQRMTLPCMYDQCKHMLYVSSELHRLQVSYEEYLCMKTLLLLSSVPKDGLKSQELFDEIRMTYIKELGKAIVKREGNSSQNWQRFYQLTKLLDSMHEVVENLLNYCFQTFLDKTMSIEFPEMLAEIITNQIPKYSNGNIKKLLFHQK
Estrogen-related receptor gamma (Homo sapiens), sequence (P62508 whole entry, looked up, the tested form may be a part): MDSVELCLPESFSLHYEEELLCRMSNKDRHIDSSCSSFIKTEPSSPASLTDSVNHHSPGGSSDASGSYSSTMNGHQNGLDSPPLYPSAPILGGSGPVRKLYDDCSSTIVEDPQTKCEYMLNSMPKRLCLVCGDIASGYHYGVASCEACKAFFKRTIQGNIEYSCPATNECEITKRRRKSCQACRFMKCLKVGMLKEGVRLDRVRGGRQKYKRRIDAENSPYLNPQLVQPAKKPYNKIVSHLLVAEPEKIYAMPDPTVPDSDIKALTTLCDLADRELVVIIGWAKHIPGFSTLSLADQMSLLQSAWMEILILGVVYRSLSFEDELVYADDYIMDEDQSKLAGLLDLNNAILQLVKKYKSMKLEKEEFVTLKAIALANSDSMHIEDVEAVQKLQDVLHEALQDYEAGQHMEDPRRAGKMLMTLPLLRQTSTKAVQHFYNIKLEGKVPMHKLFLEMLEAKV
Hepatocyte nuclear factor 4-alpha (Homo sapiens), sequence (P41235 whole entry, looked up): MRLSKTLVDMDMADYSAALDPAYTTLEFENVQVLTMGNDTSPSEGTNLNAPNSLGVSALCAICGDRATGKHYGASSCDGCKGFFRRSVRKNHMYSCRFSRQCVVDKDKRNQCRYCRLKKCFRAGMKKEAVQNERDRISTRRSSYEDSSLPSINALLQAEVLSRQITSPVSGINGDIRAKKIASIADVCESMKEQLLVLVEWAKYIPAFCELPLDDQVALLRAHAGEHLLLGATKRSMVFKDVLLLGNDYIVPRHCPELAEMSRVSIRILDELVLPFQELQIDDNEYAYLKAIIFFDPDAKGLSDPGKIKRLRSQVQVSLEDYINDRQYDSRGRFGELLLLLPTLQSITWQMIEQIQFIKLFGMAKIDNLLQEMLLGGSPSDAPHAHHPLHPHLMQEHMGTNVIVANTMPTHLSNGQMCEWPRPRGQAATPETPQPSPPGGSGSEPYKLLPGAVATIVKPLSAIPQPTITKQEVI
Transcriptional activator Myb (Homo sapiens), sequence (P10242 whole entry, looked up): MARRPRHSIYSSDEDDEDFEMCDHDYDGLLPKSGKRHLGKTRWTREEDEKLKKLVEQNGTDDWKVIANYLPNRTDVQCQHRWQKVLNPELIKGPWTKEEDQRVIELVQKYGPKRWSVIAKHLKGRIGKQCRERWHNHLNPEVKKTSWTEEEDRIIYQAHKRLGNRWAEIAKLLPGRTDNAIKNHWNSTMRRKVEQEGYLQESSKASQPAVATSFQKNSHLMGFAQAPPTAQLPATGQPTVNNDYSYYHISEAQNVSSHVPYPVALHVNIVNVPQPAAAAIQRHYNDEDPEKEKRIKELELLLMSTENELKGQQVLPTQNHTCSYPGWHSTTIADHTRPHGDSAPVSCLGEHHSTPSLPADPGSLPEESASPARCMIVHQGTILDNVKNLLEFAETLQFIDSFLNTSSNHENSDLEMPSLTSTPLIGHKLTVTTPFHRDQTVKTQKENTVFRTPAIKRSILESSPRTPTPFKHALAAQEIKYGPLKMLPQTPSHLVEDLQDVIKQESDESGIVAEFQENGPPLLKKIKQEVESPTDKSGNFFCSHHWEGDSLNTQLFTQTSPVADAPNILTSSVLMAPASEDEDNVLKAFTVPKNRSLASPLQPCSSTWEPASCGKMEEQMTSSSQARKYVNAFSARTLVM
Oxysterols receptor LXR-beta (Homo sapiens), sequence (P55055 whole entry, looked up, the tested form may be a part): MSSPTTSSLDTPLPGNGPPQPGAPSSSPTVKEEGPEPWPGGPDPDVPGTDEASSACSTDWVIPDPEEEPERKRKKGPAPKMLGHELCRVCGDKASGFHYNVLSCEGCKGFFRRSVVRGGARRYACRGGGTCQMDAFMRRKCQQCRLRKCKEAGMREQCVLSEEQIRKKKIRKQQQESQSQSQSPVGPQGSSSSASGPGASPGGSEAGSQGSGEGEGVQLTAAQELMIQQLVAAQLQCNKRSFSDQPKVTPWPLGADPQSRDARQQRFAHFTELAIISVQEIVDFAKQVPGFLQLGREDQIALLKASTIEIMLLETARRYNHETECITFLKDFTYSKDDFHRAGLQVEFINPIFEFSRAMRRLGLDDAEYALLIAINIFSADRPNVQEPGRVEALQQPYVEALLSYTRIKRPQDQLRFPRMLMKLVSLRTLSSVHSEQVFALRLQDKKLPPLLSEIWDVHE
Oxysterols receptor LXR-alpha (Homo sapiens), sequence (Q13133 whole entry, looked up, the tested form may be a part): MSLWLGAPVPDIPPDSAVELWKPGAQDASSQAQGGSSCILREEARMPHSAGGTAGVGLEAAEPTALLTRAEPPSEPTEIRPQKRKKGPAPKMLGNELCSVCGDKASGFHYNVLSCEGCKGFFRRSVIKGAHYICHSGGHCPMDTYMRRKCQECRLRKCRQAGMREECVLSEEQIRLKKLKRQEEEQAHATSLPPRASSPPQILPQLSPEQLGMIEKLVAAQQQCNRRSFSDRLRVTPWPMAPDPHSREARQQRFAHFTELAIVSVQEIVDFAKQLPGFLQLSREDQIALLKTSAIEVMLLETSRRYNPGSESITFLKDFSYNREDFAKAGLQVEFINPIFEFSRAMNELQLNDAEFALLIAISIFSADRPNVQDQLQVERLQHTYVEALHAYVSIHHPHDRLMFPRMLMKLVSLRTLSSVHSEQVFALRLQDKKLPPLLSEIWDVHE

In the case of `CC1=CC[C@@H](C(C)(C)O)CC1`, the call in assay [1], in assay [2], in [3], in assay [4], in assay [5] and in assay [6] was inactive. In addition, the molecule was classed as inactive in assay [7], in assay [8] and in assay [9].

As for `CCCCCCCCCC(=O)OCC`, the result in assay [1], in [2], in assay [3], in assay [4], in [5] and in assay [10] was inactive. For the same molecule, the molecule was classed as inactive in assay [8] and in assay [9].

In the case of `CCCCCCCOC(C)=O`, the molecule was classed as inactive in assay [1], in assay [2], in [3], in assay [5], in assay [8] and in assay [11]. Moreover, the call in [12] and in assay [9] was inactive. For the same molecule, the AC50 in assay [4] is 17.6 µM (active).

Consider `S=c1[nH][nH]c(=S)s1`, for which the outcome in assay [1], in assay [2], in assay [3], in assay [5], in assay [13] and in assay [10] was inactive. The molecule was classed as inactive in assay [14], in assay [6] and in [9].

With `CC(=O)OC(C)(C)C`, the call in assay [1], in [2], in assay [3], in assay [5], in assay [13] and in [10] was inactive. The molecule was called inactive in assay [6], in [7], in assay [11], in [12] and in [9].

Consider `CCCC(O)C(CC)CO` (stereo unspecified), for which the result in assay [1], in assay [2], in assay [3], in assay [5], in assay [6] and in assay [7] was inactive. Besides, the molecule was called inactive in assay [8], in assay [11], in assay [12] and in assay [9].

Regarding `C[C@]12CC[C@@H]3c4ccc(O)cc4CC[C@H]3[C@@H]1CC[C@@H]2O`, the molecule was called inactive in [1], in assay [3], in assay [15], in assay [16], in assay [17] and in assay [5]. The molecule was classed as inactive in [13], in [10], in assay [18], in assay [14], in assay [6] and in assay [19]. Also, the outcome in [7], in [8], in [11], in assay [12] and in assay [9] was inactive. In assay [15], the AC50 was 8.99 µM (active) and 4.21 µM (active).

For the molecule `c1coc(CNc2ncnc3nc[nH]c23)c1`, the molecule was called inactive in [1], in assay [2], in assay [3], in [4], in assay [5] and in assay [14]. The molecule was called inactive in assay [19], in assay [7], in assay [8], in assay [11], in assay [12] and in assay [9].

Regarding `C=CC(=O)OCC(CO)(COC(=O)C=C)COC(=O)C=C`, the AC50 in assay [1] is 5.46 µM (active); in assay [3], 54.2 µM (active); in [9] it was 180 µM (active). For the same molecule, the molecule was called inactive in assay [2], in [17], in assay [5], in assay [10], in [18] and in assay [7]. In addition, the molecule was called inactive in assay [8].

The term AC50 denotes the midpoint of the concentration-response curve, whichever way the signal moves.

The record behind these values is PubChem BioAssay (EPA / NIEHS).
